Targets with a hit are over-represented here; the source holds about 7,900 in all. About 0.6% of all pairs of compound and target were hits.
How the values were obtained:
Assay in all cases: log2 fold change, soluble protein after heating vs DMSO (PISA); higher = thermal stabilisation; K562 cells, 10 uM, 30 min; active = over 0.2 and 3.5 SD of the protein, either way, in both replicates (recomputed)
erlotinib = compound: C#Cc1cccc(Nc2ncnc3cc(OCCOC)c(OCCOC)cc23)c1 [erlotinib]
Outline: (§1)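 Aliquots of K562 cells (2×10^6 cells/mL) treated with 10 μM compound for 30 min were heated for 3 min over 48°C-58°C. After pooling and extraction in PBS with 0.5% NP-40 at 4°C, soluble protein from a 21,000xg, 90 min spin was quantified by TMTpro 16plex LC-MS/MS with channel sums equalised. Thermal stability is expressed against control samples, from duplicates, as a log2 fold change.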

[1] = compound: C/C(=N\NC(=O)C1=CC(=CC=C1)S(=O)(=O)N2CCOCC2)/C3=C(C=CC(=C3)Cl)O
Outline: as §1

[2] = compound: C1=CC(=C(C=C1Cl)C2=NC3=NC=CN=C3C(=N2)NC4=CC=NC=C4)F
Outline: as §1

[3] = compound: C1=CC(=CC=C1C2=NC3=C(N2)C=C(C=C3)C(=O)N)OC4=CC=C(C=C4)Cl
Outline: as §1

[4] = compound: C1=CC2=C(C=CC(=C2)/C=C\3/C(=O)NC(=NCC4=CC=CS4)S3)N=C1
Outline: as §1

[5] = compound: C1=CC2=NC=CN=C2C=C1/C=C/3\C(=O)NC(=O)S3
Outline: as §1

[6] = compound: C1=CC=C(C=C1)C2=NC(=C(N2)C3=CC=NC=C3)C4=CC(=C(C=C4)Cl)O
Outline: as §1

[7] = compound: C1=CC=C2C(=C1)C3=NNC4=CC=CC(=C43)C2=O
Outline: as §1

[8] = compound: C1CCN(C1)C(=O)NC2=CC=CC(=C2)NC3=NC=C(C(=N3)NCCC4=CN=CN4)Br
Outline: as §1

[9] = compound: C1CN(CCC1(CC2=CC=C(C=C2)Cl)N)C3=NC=NC4=C3C=CN4
Outline: as §1

Measured: log2 fold change

MKNK1 (UniProt Q9BUB5)
active: erlotinib 0.305
inactive: [1] 0.09 | [2] -0.05 | [3] 0 | [4] 0.011 | [5] 0.081 | [6] -0.028 | [7] 0.001 | [8] -0.051 | [9] -0.066

NPM3 (UniProt O75607)
UniProt O75607, sequence (O75607 whole entry, looked up): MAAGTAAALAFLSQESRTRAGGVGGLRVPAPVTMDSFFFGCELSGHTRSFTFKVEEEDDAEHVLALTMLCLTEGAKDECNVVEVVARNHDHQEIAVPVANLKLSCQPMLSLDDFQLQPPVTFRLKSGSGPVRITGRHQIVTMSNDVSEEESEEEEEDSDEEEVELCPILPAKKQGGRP
inactive: erlotinib -0.083 | [1] -0.104 | [3] 0.02 | [4] -0.184 | [5] 0.04 | [6] -0.025 | [7] -0.022 | [8] -0.054 | [9] -0.087

MUL1 (UniProt Q969V5)
inactive: erlotinib 0.015 | [1] 0.038 | [2] 0.073 | [3] -0.004 | [4] 0.026 | [5] 0.069 | [6] 0.095 | [7] 0.034 | [8] -0.025 | [9] 0.005

NIPSNAP2 (UniProt O75323)
inactive: erlotinib 0.024 | [1] 0.065 | [2] 0.076 | [3] 0.106 | [4] 0.044 | [5] -0.079 | [6] 0.071 | [7] 0.041 | [8] 0.01 | [9] 0.007

NELFCD (UniProt Q8IXH7)
inactive: erlotinib 0.096 | [1] 0.034 | [2] 0.121 | [3] -0.154 | [4] 0.056 | [5] 0.031 | [7] 0.06

NAGPA (UniProt Q9UK23)
inactive: erlotinib 0.046 | [1] 0.023 | [2] 0.046 | [3] 0.056 | [4] 0.033 | [5] -0.018 | [7] -0.025 | [8] -0.013 | [9] 0.148

ORC5 (UniProt O43913)
inactive: erlotinib 0.089 | [1] 0.177 | [3] 0.046 | [4] 0.05 | [5] 0.062 | [6] 0.031 | [7] 0.01 | [8] -0.13 | [9] -0.026

MPHOSPH10 (UniProt O00566)
inactive: erlotinib -0.079 | [1] -0.005 | [2] -0.412 | [3] -0.023 | [4] 0.031 | [5] 0.061 | [6] 0.07 | [7] -0.004 | [8] 0.024 | [9] -0.023

NMT1 (UniProt P30419)
inactive: erlotinib -0.002 | [1] 0.001 | [2] 0.039 | [3] -0.009 | [4] -0.01 | [5] 0.07 | [6] -0.002 | [7] 0.05 | [8] 0.036
active: [9] -0.363

OXSM (UniProt Q9NWU1)
inactive: erlotinib -0.079 | [1] 0.024 | [2] 0.005 | [3] 0.055 | [4] -0.052 | [5] -0.001 | [6] 0.053 | [7] -0.034 | [8] -0.042 | [9] 0.019

NA, A0A096LPI6
inactive: erlotinib -0.009 | [1] -0.009 | [2] 0.047 | [3] 0.02 | [4] -0.051 | [5] 0.04 | [6] 0.023 | [7] -0.004 | [8] 0.008 | [9] 0.035

MMADHC (UniProt Q9H3L0)
inactive: erlotinib 0.088 | [1] -0.002 | [3] -0.034 | [4] -0.031 | [5] -0.105 | [6] -0.039 | [7] 0.073 | [8] 0.014 | [9] 0.083

NUP210 (UniProt Q8TEM1)
inactive: erlotinib 0.021 | [1] 0.004 | [2] 0.06 | [3] -0.004 | [4] 0.011 | [5] 0.015 | [6] -0.018 | [7] -0.186 | [8] -0.009 | [9] 0.012

MRM2 (UniProt Q9UI43)
inactive: erlotinib 0.023 | [1] 0.182 | [3] 0.031 | [4] 0.185 | [7] 0.121 | [8] -0.017 | [9] -0.002

NA (UniProt J3KR12)
inactive: [2] -0.073 | [5] 0.254 | [6] 0.075

MLH1 (UniProt P40692)
inactive: [1] 0.027 | [2] 0.077 | [4] -0.038 | [5] 0.096 | [7] 0.053 | [8] -0.165 | [9] 0.039

NKTR (UniProt P30414)
inactive: erlotinib 0.597 | [3] 0.028 | [5] -0.149

PAFAH2 (UniProt Q99487)
inactive: erlotinib -0.004 | [1] 0.138 | [3] -0.018 | [4] -0.144 | [5] -0.02 | [6] -0.008 | [7] 0.011 | [8] -0.017 | [9] 0.08

OAF (UniProt Q86UD1)
inactive: erlotinib -0.115 | [3] 0.05 | [6] -0.174

MYH16 (UniProt Q9H6N6)
inactive: erlotinib -0.044 | [1] 0.102 | [3] 0.049 | [4] -0.21 | [5] 0.284 | [7] 0.044 | [8] -0.089 | [9] -0.082

NPC1L1 (UniProt Q9UHC9)
inactive: [1] 0.006 | [4] 0.073 | [5] 0.143 | [7] -0.02 | [8] 0 | [9] -0.033

NAP1L1 (UniProt B7Z9C2)
inactive: erlotinib 1.01 | [1] 0.122 | [3] -0.051 | [4] 0.156 | [5] 0.175 | [7] -0.178

NUDT7 (UniProt P0C024)
inactive: erlotinib -0.246 | [2] -0.282 | [3] 0.148 | [5] -0.066 | [6] -0.118 | [8] 0.158 | [9] -0.024

NFYB (UniProt P25208)
inactive: erlotinib 0.092 | [1] -0.102 | [3] -0.153 | [4] -0.047 | [5] 0.064 | [6] -0.036 | [7] -0.045 | [8] 0.01 | [9] -0.069

NOLC1 isoform 3 (UniProt Q14978)
inactive: erlotinib 0.002 | [3] 0.183

MSANTD2 (UniProt Q6P1R3)
inactive: [2] 0.012 | [8] -0.081 | [9] -0.052

OVCA2 (UniProt Q8WZ82)
UniProt Q8WZ82, sequence (Q8WZ82 whole entry, looked up): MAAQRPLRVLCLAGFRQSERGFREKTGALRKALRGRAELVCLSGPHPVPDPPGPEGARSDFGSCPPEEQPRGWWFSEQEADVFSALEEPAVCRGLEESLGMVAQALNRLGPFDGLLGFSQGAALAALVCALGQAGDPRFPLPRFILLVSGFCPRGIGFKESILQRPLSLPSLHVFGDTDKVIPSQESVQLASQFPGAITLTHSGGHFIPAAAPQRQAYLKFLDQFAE
inactive: [1] 0.23 | [4] 0.108 | [5] 0.268 | [6] -0.044 | [7] -0.131

NA isoform 3 (UniProt Q4G0T1)
UniProt Q4G0T1, sequence (Q4G0T1 whole entry, looked up): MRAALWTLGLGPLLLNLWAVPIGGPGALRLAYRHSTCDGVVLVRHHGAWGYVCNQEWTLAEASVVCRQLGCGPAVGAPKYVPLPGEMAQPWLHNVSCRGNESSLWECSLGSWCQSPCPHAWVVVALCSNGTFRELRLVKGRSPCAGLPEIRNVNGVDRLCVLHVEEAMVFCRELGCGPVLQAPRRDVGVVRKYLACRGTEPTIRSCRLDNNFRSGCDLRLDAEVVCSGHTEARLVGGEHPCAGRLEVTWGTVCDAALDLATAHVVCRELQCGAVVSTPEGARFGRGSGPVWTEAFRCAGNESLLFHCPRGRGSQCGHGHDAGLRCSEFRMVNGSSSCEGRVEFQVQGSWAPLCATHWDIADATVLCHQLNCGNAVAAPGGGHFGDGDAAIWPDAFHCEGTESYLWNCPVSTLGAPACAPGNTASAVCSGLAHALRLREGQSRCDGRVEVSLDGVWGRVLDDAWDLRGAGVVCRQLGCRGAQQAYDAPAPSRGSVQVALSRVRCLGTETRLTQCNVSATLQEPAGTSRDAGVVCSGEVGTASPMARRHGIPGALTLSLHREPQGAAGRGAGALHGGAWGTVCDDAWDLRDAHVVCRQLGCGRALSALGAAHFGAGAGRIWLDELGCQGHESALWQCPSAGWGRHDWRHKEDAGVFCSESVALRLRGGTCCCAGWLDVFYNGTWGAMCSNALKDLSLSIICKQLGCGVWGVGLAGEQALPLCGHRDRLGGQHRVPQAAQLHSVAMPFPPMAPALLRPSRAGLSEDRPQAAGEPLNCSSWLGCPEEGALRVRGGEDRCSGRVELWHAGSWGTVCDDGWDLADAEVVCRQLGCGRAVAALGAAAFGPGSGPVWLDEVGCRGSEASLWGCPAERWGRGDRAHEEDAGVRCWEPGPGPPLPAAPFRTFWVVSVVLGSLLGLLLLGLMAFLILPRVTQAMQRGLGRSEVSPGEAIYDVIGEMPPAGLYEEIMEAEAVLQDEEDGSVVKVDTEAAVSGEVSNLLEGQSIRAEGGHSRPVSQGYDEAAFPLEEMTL
inactive: erlotinib 0.019 | [1] 0 | [3] 0.01 | [4] 0.11 | [5] -0.035 | [6] 0.014 | [7] 0.047 | [8] 0.058 | [9] 0.071

MYLK (UniProt Q15746)
inactive: erlotinib 0.25 | [3] -0.146 | [5] -0.005 | [6] 0.291 | [8] 0.008 | [9] -0.066

NA, A0A2R8Y3M9
inactive: [1] -0.335 | [4] 0.355 | [5] 0.132 | [6] -0.072 | [7] -0.137

NDUFA7 (UniProt M0R0N0)
inactive: erlotinib 0.101 | [3] -0.051 | [5] 0.015

MON1A (UniProt Q86VX9)
inactive: erlotinib -0.119 | [2] 0.022 | [3] 0 | [5] -0.262 | [6] -0.017 | [8] 0 | [9] 0.135

NA, A0A1W2PSA9
inactive: [1] -0.065 | [4] -0.111 | [6] -0.008 | [7] -0.104 | [8] 0.101 | [9] -0.086

P4HA2 (UniProt O15460)
active: [2] -0.548
inactive: erlotinib -0.075 | [3] 0.034 | [5] -0.025 | [6] -0.02 | [8] -0.016 | [9] -0.035

MOB2 isoform 3 (UniProt Q70IA6)
UniProt Q70IA6, sequence (Q70IA6 whole entry, looked up): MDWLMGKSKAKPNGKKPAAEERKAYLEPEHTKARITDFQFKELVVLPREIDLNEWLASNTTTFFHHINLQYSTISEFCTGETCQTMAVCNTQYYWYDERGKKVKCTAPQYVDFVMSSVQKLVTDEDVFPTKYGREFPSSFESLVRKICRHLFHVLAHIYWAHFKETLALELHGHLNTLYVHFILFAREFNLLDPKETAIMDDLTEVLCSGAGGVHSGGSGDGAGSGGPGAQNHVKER
inactive: erlotinib 0.029 | [2] -0.077 | [3] -0.001 | [5] 0.06 | [6] 0.025 | [8] 0.135 | [9] -0.22

MITF (UniProt O75030)
inactive: erlotinib -0.021 | [1] -0.015 | [3] 0.041 | [4] -0.011 | [7] 0.047

MRFAP1 (UniProt Q9Y605)
inactive: erlotinib -0.007 | [1] -0.019 | [3] -0.013 | [4] -0.334 | [5] 0.014 | [6] -0.045 | [7] 0.141 | [8] -0.162 | [9] -0.106

NA (UniProt B2RBV5)
UniProt B2RBV5, sequence (B2RBV5 whole entry, looked up): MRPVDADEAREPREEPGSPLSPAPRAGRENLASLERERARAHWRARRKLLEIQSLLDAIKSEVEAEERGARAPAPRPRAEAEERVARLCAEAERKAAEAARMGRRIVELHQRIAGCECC
inactive: [2] -0.068 | [5] -0.015

NA, A0A494C071
inactive: [1] 0 | [2] 0.197 | [4] -0.005 | [5] 0.079 | [7] -0.018 | [8] 0.136 | [9] 0.114

MXRA7 isoform 3 (UniProt P84157)
inactive: [6] -0.08

MYSM1 (UniProt Q5VVJ2)
inactive: [5] 0.173 | [6] 0.37

NEU3 isoform 2 (UniProt Q9UQ49)
inactive: erlotinib 0.164 | [3] 0

NIPSNAP3B (UniProt Q9BS92)
inactive: erlotinib -0.061 | [1] -0.014 | [3] -0.071 | [4] -0.159 | [5] 0.031 | [7] 0.007 | [8] 0.008 | [9] 0.051

MOB3B (UniProt Q86TA1)
inactive: erlotinib -0.305 | [1] 0.302 | [3] -0.271 | [4] 0.24 | [5] -0.056 | [7] -0.092 | [8] -0.186 | [9] 0.059

NIPSNAP2 (UniProt C9J7B1)
inactive: [1] -0.171 | [4] -0.16 | [5] 0.057 | [7] -0.138

ORC3 (UniProt Q9UBD5)
inactive: [1] 0.097 | [4] -0.104 | [7] 0.105

NOS1AP (UniProt O75052)
UniProt O75052, sequence (O75052 whole entry, looked up): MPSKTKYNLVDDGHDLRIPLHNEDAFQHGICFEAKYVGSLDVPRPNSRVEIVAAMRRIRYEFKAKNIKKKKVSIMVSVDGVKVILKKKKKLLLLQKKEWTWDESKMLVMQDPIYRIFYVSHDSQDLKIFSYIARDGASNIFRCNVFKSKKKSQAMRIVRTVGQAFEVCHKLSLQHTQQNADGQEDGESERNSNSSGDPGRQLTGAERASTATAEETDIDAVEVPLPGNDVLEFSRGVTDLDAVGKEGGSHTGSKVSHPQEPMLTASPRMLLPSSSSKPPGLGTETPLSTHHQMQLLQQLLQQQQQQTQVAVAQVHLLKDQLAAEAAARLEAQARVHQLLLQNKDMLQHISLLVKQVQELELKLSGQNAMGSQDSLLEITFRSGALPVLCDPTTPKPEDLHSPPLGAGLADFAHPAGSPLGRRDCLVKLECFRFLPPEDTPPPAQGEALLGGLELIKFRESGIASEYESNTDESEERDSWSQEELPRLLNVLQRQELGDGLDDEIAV
inactive: erlotinib 0.134 | [2] 0.517 | [3] -0.006 | [5] -0.02 | [6] -0.248 | [8] -0.208
active: [9] 1.09

OXR1 isoform 2 (UniProt Q8N573)
UniProt Q8N573, sequence (Q8N573 whole entry, looked up): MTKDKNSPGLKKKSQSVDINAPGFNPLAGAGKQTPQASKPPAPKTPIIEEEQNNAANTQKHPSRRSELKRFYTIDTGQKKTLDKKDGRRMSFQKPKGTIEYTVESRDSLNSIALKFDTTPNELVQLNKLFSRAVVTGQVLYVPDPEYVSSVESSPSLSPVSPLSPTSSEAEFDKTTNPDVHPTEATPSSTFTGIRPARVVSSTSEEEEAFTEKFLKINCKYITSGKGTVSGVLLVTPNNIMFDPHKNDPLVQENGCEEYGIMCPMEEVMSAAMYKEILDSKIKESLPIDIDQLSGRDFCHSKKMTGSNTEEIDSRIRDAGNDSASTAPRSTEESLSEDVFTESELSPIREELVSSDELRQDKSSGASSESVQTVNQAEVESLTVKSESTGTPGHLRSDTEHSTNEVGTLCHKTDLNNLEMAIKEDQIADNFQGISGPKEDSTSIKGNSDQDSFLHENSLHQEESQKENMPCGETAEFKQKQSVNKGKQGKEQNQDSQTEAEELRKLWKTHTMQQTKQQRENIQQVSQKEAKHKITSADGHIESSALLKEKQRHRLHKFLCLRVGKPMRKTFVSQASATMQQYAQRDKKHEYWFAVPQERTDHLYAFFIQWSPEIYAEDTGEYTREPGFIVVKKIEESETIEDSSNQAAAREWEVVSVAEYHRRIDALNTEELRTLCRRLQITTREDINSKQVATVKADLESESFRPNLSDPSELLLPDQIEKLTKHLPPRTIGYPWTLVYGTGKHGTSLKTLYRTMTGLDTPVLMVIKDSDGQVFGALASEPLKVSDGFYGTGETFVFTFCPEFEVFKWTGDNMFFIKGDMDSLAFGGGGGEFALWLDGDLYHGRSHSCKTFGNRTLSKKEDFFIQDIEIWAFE
inactive: [1] 0.137 | [2] -0.362 | [4] -0.034 | [6] -0.056 | [7] 0.068 | [8] 0.02 | [9] -0.022

NUDT6 (UniProt P53370)
UniProt P53370, sequence (P53370 whole entry, looked up): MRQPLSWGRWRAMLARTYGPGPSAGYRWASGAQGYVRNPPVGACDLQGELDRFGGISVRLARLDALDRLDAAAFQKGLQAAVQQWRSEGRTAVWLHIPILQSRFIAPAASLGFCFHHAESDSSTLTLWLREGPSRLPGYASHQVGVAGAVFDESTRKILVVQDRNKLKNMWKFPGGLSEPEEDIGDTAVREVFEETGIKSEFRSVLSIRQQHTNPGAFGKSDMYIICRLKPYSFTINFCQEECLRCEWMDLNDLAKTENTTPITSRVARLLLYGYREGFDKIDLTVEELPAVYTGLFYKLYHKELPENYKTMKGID
inactive: erlotinib -0.022 | [2] 0.155 | [3] 0.103 | [6] -0.12 | [8] 0.121 | [9] 0.35

MPHOSPH8 isoform 2 (UniProt Q99549)
inactive: [1] 0.033 | [2] 0.24 | [4] -0.044 | [6] -0.055 | [7] -0.086 | [8] -0.02 | [9] -0.065

NCOA5 (UniProt Q9HCD5)
UniProt Q9HCD5, sequence (Q9HCD5 whole entry, looked up): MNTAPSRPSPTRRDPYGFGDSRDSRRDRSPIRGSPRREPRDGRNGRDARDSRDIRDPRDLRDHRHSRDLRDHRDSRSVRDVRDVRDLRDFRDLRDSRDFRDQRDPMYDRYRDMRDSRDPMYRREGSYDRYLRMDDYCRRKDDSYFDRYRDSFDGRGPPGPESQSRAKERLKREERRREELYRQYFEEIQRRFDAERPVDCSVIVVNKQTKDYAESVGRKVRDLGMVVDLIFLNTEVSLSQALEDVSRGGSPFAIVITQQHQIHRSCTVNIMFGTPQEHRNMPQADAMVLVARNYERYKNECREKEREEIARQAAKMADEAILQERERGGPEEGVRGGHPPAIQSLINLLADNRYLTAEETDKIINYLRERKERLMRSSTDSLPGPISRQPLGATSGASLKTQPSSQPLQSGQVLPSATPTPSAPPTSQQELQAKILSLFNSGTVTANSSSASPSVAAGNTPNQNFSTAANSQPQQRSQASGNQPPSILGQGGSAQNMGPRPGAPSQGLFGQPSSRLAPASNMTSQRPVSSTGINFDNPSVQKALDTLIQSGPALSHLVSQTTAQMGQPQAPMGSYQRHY
inactive: erlotinib -0.057 | [3] 0.156 | [6] -0.094

MTHFD1, A0A384N5Y3
MTHFD1, A0A384N5Y3, sequence (A0A384N5Y3 whole entry, looked up): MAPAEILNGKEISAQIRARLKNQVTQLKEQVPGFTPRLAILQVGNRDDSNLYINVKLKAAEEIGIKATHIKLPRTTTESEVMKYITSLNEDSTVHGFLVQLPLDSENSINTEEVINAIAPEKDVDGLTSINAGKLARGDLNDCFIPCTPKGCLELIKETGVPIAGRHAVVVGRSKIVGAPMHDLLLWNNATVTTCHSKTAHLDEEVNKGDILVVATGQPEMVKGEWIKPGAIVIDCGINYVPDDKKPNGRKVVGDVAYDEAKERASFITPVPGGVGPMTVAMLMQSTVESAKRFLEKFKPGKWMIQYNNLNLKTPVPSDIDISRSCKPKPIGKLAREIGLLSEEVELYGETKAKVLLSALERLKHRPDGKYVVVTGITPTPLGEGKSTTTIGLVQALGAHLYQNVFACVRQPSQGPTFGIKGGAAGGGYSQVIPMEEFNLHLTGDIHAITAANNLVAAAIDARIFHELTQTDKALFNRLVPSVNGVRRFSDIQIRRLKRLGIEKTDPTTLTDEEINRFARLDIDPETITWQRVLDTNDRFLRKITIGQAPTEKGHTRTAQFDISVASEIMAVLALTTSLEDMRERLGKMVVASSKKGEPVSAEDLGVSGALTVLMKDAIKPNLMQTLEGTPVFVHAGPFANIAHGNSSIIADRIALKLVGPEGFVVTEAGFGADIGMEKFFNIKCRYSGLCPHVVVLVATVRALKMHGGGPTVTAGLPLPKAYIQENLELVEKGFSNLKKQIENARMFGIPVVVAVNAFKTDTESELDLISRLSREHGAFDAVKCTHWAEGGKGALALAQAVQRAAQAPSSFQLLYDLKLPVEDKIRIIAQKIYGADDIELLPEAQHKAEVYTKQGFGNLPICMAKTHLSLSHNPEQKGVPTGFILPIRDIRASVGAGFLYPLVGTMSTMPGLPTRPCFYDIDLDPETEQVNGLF
inactive: [1] 0.056 | [2] 0.081 | [4] 0.146 | [5] -0.06 | [6] 0.036 | [7] 0.01 | [8] -0.004 | [9] 0.033

— the supplement of paper PMC10849652
